Shown are actives, neighbours in structure and some others; about 20% of the full set was active somewhere.
Shiga toxin inh = inhibitors of Shiga toxin in Vero cells | hit rate 9.2% among 290,000 | Vero cells, Shiga toxin protein synthesis inhibition reporter | inhibition, % at 38.7 µM | AID 2315; in the data active = inhibition mostly above about 28%, no sharp cut-off; inactive = mostly below about 43%; also: 0% is about no effect
CHX counter = counter-screen hit for Shiga toxin inhibitors, cycloheximide; hit rate 12% among 300,000; max response, %; cell reporter, cycloheximide protein synthesis inhibition counterscreen; in the data active = max response mostly above about 13%, no sharp cut-off; inactive = mostly below about 14%; also: read at 38.3 µM for the half of the compounds with a filed dose; 0% is about no effect
Pf growth 96h = P. falciparum growth inhibition at 96 hours | P. falciparum luciferase reporter growth, 96 h | Potency, µM (top dose mostly 28.7 µM), without a hit: at the highest dose activity change, negative = inhibition, actives largely listed as inhibitors | hit rate 6.9% among 320,000; also: potency is read from the fitted curve at half-maximal effect; % is scaled to controls: 0 for no effect and ±100 for the full control effect
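Readout is luminescence from an integrated firefly luciferase in P. falciparum. Red cells, 2% hematocrit and 0.05% parasitemia final, were cultured with compound through two parasite generations (96 hours) at 37 C, 5% CO2.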
Pf growth 48h = inhibits P. falciparum growth in the first generation, 48 h | Potency, µM (doses to about 28.7 µM), inactives show top-dose activity change, negative = inhibition, actives largely listed as inhibitors | hit rate 5.9% among 310,000 | AID 504832 | P. falciparum luciferase growth in erythrocytes, 48 h; also: potency is read from the fitted curve at half-maximal effect; % is scaled to controls: 0 for no effect and ±100 for the full control effect
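First compound was added to culture medium, then infected red cells at 0.1% parasitemia and 2% hematocrit (final). After incubation at 37 C under 5% CO2, luciferase detection reagent was dispensed and light output recorded.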
HCMV antiviral = inhibitors of human cytomegalovirus; HFF cells, HCMV-luciferase reporter, 72 h; stronger effect = lower value; activity change, negative = inhibition, % at 57.5 µM; hit rate 4.5% among 410,000; AID 1259415; in the data active = activity change below about -60%; inconclusive = no clear call, values can overlap the other calls; inactive = above about -39%; also: % is scaled to controls: 0 for no effect and ±100 for the full control effect
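Screen run at 2 compound doses on HFFs infected with reporter HCMV, MOI 1 PFU/cell. Luciferase activity from cell lysates at 72 h post infection gave inhibition relative to buffer-only and Salinomycin wells.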
Numbers without * were called inactive; [ ] = another dose, or the depositor's remark. Unless noted, calls follow the shape of the dose curve; as a rule, active = well fitted inhibition curve with a large enough effect; inconclusive = small, poorly fitted or top-dose-only effect, or another doubt; inactive = no such curve, though single readings can be large or run the other way.

Results for Cc1cccc2cc(C#N)c(SCC(=O)N3CCC(C)CC3)nc12 ?
Shiga toxin inh: 3; CHX counter: 5; Pf growth 96h: 5%; Pf growth 48h: inconclusive; HCMV antiviral: -5

What do the screens show for `Cc1cc(C)cc(Cn2c3ccc(NC(=O)NCc4ccccc4)cc3c(=O)n2C)c1`?
HCMV antiviral: 22

How did CCc1ccc(Nc2cc(C)nc3nc(Cc4ccc(Cl)cc4)nn23)cc1 do in these assays?
HCMV antiviral: -92*

Results for COc1cccc(-c2nnc(N)o2)c1 ?
Shiga toxin inh: 26; CHX counter: 10*; Pf growth 96h: 131%; Pf growth 48h: 47%; HCMV antiviral: -12

Results for COc1cccc2sc(Nc3nnc(-c4ccc(F)cc4)o3)nc12 ?
Shiga toxin inh: 39; CHX counter: 19*; Pf growth 96h: 1.9µM*; Pf growth 48h: 12µM*; HCMV antiviral: 30

Results for CC(C)NC(=S)N1CCCN(c2ncccc2[N+](=O)[O-])CC1 ?
Shiga toxin inh: -3; CHX counter: 1; Pf growth 96h: 9.3µM*; Pf growth 48h: inconclusive

What do the screens show for `C=CCN1C(c2ccc(Br)cc2)=CS/C1=C(\C#N)c1nnc(N2CCOCC2)n1-c1ccccc1`?
HCMV antiviral: -8

How did Cn1cnnc1SCC(=O)Nc1nc(-c2ccccc2)cs1 do in these assays?
Shiga toxin inh: 5; CHX counter: 13*; Pf growth 96h: inconclusive; Pf growth 48h: -12%; HCMV antiviral: 0

How did CCN(CC)c1ccc(/C=C2/C(=O)ON=C2C)cc1 do in these assays?
Shiga toxin inh: -3; CHX counter: 13; Pf growth 96h: 44%; Pf growth 48h: 8%; HCMV antiviral: -65*

Results for COc1ccc2c(c1)sc(N)[n+]2Cc1cc(C)cc2cccnc12 ?
Shiga toxin inh: 8; CHX counter: -7; Pf growth 96h: inconclusive; Pf growth 48h: 9.3µM*; HCMV antiviral: inconclusive

Results for CCn1cc(C(=O)NCc2ccc3c(c2)OCO3)c(=O)c2cc(F)c(N3CCN(C(=O)c4ccco4)CC3)cc21 ?
Shiga toxin inh: -10; CHX counter: -4; Pf growth 48h: 8.3µM*; HCMV antiviral: -73*

How did COc1ccc(C(=O)CCN2CCCCCC2)cc1 do in these assays?
Shiga toxin inh: 14; CHX counter: 11; Pf growth 96h: inconclusive; Pf growth 48h: 2%; HCMV antiviral: 14

Results for COc1ccccc1N1C(=O)C=C(Sc2nc(C)cc(C)n2)C1=O ?
Shiga toxin inh: 6; CHX counter: -1; Pf growth 96h: inconclusive; Pf growth 48h: inconclusive; HCMV antiviral: 1

How did Cc1ccc(-n2ncc3c2CC(C)(C)CC3NC(=O)CN2CCCC2=O)cc1 (stereo not drawn) do in these assays?
Shiga toxin inh: -10; CHX counter: -1; Pf growth 96h: inconclusive; Pf growth 48h: 4%; HCMV antiviral: -5

How did Cc1ccc(NC(=O)Cn2c(=O)ccc3cc(S(=O)(=O)N4CCCC4)ccc32)cc1N(C)C do in these assays?
HCMV antiviral: -1

What do the screens show for `COc1ccc(CCn2c(=N)c(S(=O)(=O)c3ccccc3)cc3c(=O)n4ccccc4nc32)cc1`?
Shiga toxin inh: -12; CHX counter: 1; Pf growth 96h: inconclusive; Pf growth 48h: inconclusive; HCMV antiviral: inconclusive

Results for CC(=O)c1cccc(NC(=O)C2=CN3CCS(=O)(=O)N=C3C=C2)c1 ?
Pf growth 96h: -13%; Pf growth 48h: -12%; HCMV antiviral: -34

What do the screens show for `Cc1ccc(NS(=O)(=O)c2cc(-c3cnc(C4CC4)o3)ccc2C)cc1Cl`?
HCMV antiviral: -64*

How did Cc1ccc(F)cc1NC(=O)Cn1c(C)cc(C)c(C#N)c1=O do in these assays?
HCMV antiviral: 2

How did NC1=NC(=O)/C(=C\c2ccco2)S1 do in these assays?
Shiga toxin inh: -5; CHX counter: 17*; Pf growth 96h: 52%; Pf growth 48h: 0%; HCMV antiviral: 0

What do the screens show for `CN(C)S(=O)(=O)c1ccc(N2CCCC2)c(C(=O)Nc2nc3c(ccc4ccccc43)s2)c1`?
Shiga toxin inh: -7; CHX counter: -2; Pf growth 96h: 13µM*; Pf growth 48h: inconclusive; HCMV antiviral: 65

Results for O=C(CSc1nccn1-c1ccccc1)NO ?
Shiga toxin inh: -12; CHX counter: 15; Pf growth 96h: 0.93µM*; Pf growth 48h: 2.1µM*; HCMV antiviral: 0

How did Cc1cccc(NS(=O)(=O)c2ccc3c(c2)CCN3C(=O)C2CC2)c1C do in these assays?
HCMV antiviral: -34

How did COc1ccc(-c2cc(C(F)(F)F)nc(S(=O)(=O)CCCC(=O)Nc3ccccc3C(F)(F)F)n2)cc1OC do in these assays?
HCMV antiviral: -100*

Results for Oc1ccc(NCc2cccc(OCc3ccccc3)c2)cc1 ?
Shiga toxin inh: 47; CHX counter: 22*; Pf growth 96h: -26%[5.75 µM]; Pf growth 48h: -5%; HCMV antiviral: -36

Results for Cc1cc(NC(=O)NN2CCOCC2)nn1-c1c(Cl)cc(Cl)cc1Cl ?
Shiga toxin inh: 7; CHX counter: -2; Pf growth 96h: inconclusive; Pf growth 48h: inconclusive; HCMV antiviral: -24

How did CCCCC(=O)N1CCN(c2nc3ccc(Br)cc3s2)CC1 do in these assays?
Shiga toxin inh: 45*; CHX counter: 26*; Pf growth 96h: 18%; Pf growth 48h: 48%; HCMV antiviral: -13

How did COC(=O)c1ccc(/C=N/Nc2nc(-c3ccc(C)cc3)cs2)cc1 do in these assays?
Shiga toxin inh: 2; CHX counter: -2; Pf growth 96h: 54%; Pf growth 48h: 0%

What do the screens show for `Cc1ccc(C(=O)N/C(=C\c2ccc(-c3ccc(Cl)cc3)o2)C(=O)NCCCN(C)C)cc1`?
Shiga toxin inh: -18; CHX counter: -21; Pf growth 96h: 9.3µM*; Pf growth 48h: 10µM*; HCMV antiviral: -72*

How did COc1ccc(C)cc1NC(=O)C1CCN(C(=O)c2ccco2)CC1 do in these assays?
Shiga toxin inh: -4; CHX counter: -4; Pf growth 96h: 4%; Pf growth 48h: -11%; HCMV antiviral: 6

How did CN(C1CCCCC1)S(=O)(=O)c1ccc2c(c1)c(=O)c(C(=O)NCc1ccc(F)cc1)cn2C do in these assays?
HCMV antiviral: 5

Results for COc1ccccc1N1CCN(Cc2nc(-c3cc(OC)c(OC)c(OC)c3)no2)CC1 ?
HCMV antiviral: 12

What do the screens show for `Cc1ccc(NC2=C(NCCO)C(=O)c3ccccc3C2=O)cc1`?
Shiga toxin inh: 87*; CHX counter: 32*; Pf growth 96h: 67%; Pf growth 48h: 5.9µM*; HCMV antiviral: 14

Screening results from PubChem.
